The record followed here is article PMC8384837, “Expanding the binding specificity for RNA recognition by a PUF domain”.

Positions count from the first letter of the chain named.

Common to all, as to assay: yeast three-hybrid, YBZ-1, SC-Leu-His + 0.5 mM 3-AT, 4 days
Common to all, as to settings: tags: N-Gal4 AD-HA kept; label: inside an RPR1-promoter hybrid RNA with tandem MS2 sites; ssRNA

The target in one assay is T1, PUM1 PUF domain R6-CFR (Homo sapiens, UniProt Q14671 828-1176, N1043C;Y1044F;Q1047R).
T1 sequence: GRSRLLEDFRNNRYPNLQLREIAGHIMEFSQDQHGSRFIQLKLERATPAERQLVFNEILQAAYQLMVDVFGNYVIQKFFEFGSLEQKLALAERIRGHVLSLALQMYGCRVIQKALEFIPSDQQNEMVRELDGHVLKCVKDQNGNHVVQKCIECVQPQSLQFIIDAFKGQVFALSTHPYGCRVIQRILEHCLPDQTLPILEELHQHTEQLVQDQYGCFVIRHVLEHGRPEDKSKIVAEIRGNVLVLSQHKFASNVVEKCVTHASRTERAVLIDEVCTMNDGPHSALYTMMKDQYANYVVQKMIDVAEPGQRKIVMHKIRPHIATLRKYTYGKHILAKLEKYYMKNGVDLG
The essentials: (§1)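 Repeat regions from input (SC-Leu) and selection (SC-Leu-His + 0.5 mM 3-AT) plates were PCR-amplified and Illumina-sequenced after four days of growth. The cells were strain YBZ-1 with a LexA–MS2 coat fusion and a HIS3 reporter, co-expressing Pumilio-1 PUF domain libraries and matching RNA elements from a centromeric plasmid. The interaction score is the log change in variant frequency from input to selection, taken in log2 with a pseudocount of 1 for absent variants.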

The next assay addresses PUM1 PUF domain R5-PLD (Homo sapiens, UniProt Q14671 828-1176, C1007P;R1008L;Q1011D). The method, boiled down: as §1
The next assay addresses PUM1 PUF domain R8-GFR (Homo sapiens, UniProt Q14671 828-1176, N1122G;Y1123F;Q1126R). The essentials: as §1
A further assay concerns the target PUM1 PUF domain R3-LYE (Homo sapiens, UniProt Q14671 828-1176, C935L;R936Y;Q939E). The essentials:
as §1

A further assay addresses PUM1 PUF domain R5-RKG (Homo sapiens, UniProt Q14671 828-1176, C1007R;R1008K;Q1011G). The method, boiled down: as §1
The target of the next assay is PUM1 PUF domain R5-SRV (Homo sapiens, UniProt Q14671 828-1176, C1007S;Q1011V). The method, boiled down: as §1
The next assay has as its target PUM1 PUF domain R5-SRK (Homo sapiens, UniProt Q14671 828-1176, C1007S;Q1011K). The essentials:
as §1

Another assay concerns the target T2, PUM1 PUF domain R6-LFG (Homo sapiens, UniProt Q14671 828-1176, N1043L;Y1044F;Q1047G).
T2 sequence: T1 sequence with C216L, R220G
The method, boiled down: as §1

The target of the next assay is PUM1 PUF domain R5-KPV (Homo sapiens, UniProt Q14671 828-1176, C1007K;R1008P;Q1011V). The method, boiled down:
as §1

Another assay concerns the target PUM1 PUF domain R3-WFS (Homo sapiens, UniProt Q14671 828-1176, C935W;R936F;Q939S). The essentials: as §1

As for “GGCUAGAACUAGUGGAUCCCCCGGCGCCCGGCGGCUCGAGCCCGGGUAAGUGUAAAUAGUCUGCAUGCCGCCGGGCGCCAUGCCUGCAGGUCGACUCUAGAAAACAUG”, the binding signal is 4.59 log2 enrichment (interaction score) in the assay with PUM1 PUF domain R6-CFR; 2.61 log2 enrichment (interaction score) in the assay with PUM1 PUF domain R5-PLD; 4.66 log2 enrichment (interaction score) in the assay with PUM1 PUF domain R8-GFR; 3.76 log2 enrichment (interaction score) with PUM1 PUF domain R3-LYE; 0.47 log2 enrichment (interaction score) with PUM1 PUF domain R5-RKG; 0.54 log2 enrichment (interaction score) with PUM1 PUF domain R5-SRV. Also, the binding signal with PUM1 PUF domain R5-SRK is 3.38 log2 enrichment (interaction score).
Take “GGCUAGAACUAGUGGAUCCCCCGGCGCCCGGCGGCUCGAGCCCGGGUAAGUGAAAAUAGUCUGCAUGCCGCCGGGCGCCAUGCCUGCAGGUCGACUCUAGAAAACAUG”: the binding signal with PUM1 PUF domain R6-CFR is 4.42 log2 enrichment (interaction score); in the assay with PUM1 PUF domain R6-LFG, 5.7 log2 enrichment (interaction score).
For the sequence “GGCUAGAACUAGUGGAUCCCCCGGCGCCCGGCGGCUCGAGCCCGGGUAAGUGUCAAUAGUCUGCAUGCCGCCGGGCGCCAUGCCUGCAGGUCGACUCUAGAAAACAUG”, the binding signal in the assay with PUM1 PUF domain R5-KPV is 3.85 log2 enrichment (interaction score); with PUM1 PUF domain R5-RKG, 2 log2 enrichment (interaction score); with PUM1 PUF domain R5-SRK, 2.72 log2 enrichment (interaction score).
Regarding “GGCUAGAACUAGUGGAUCCCCCGGCGCCCGGCGGCUCGAGCCCGGGUAAGUGCAAAUAGUCUGCAUGCCGCCGGGCGCCAUGCCUGCAGGUCGACUCUAGAAAACAUG”, the binding signal with PUM1 PUF domain R6-CFR was 6.28 log2 enrichment (interaction score).
Consider “GGCUAGAACUAGUGGAUCCCCCGGCGCCCGGCGGCUCGAGCCCGGGUAAGUGUUAAUAGUCUGCAUGCCGCCGGGCGCCAUGCCUGCAGGUCGACUCUAGAAAACAUG”, for which the binding signal with PUM1 PUF domain R5-KPV is 1.4 log2 enrichment (interaction score); with PUM1 PUF domain R5-RKG it was 2.88 log2 enrichment (interaction score); with PUM1 PUF domain R5-SRK, 5.28 log2 enrichment (interaction score).
As for “GGCUAGAACUAGUGGAUCCCCCGGCGCCCGGCGGCUCGAGCCCGGGUAAGUGUAAUUAGUCUGCAUGCCGCCGGGCGCCAUGCCUGCAGGUCGACUCUAGAAAACAUG”, in the assay with PUM1 PUF domain R3-WFS, the binding signal is 2.63 log2 enrichment (interaction score).
For the sequence “GGCUAGAACUAGUGGAUCCCCCGGCGCCCGGCGGCUCGAGCCCGGGUAAGUGUGAAUAGUCUGCAUGCCGCCGGGCGCCAUGCCUGCAGGUCGACUCUAGAAAACAUG”, the binding signal with PUM1 PUF domain R5-SRV was 2.79 log2 enrichment (interaction score); with PUM1 PUF domain R5-SRK it was 3.42 log2 enrichment (interaction score).
As for “GGCUAGAACUAGUGGAUCCCCCGGCGCCCGGCGGCUCGAGCCCGGGUAAGCGUAAAUAGUCUGCAUGCCGCCGGGCGCCAUGCCUGCAGGUCGACUCUAGAAAACAUG”, the binding signal with PUM1 PUF domain R8-GFR is 4.51 log2 enrichment (interaction score).
